Hits are enriched below; roughly 10% of the tested compounds scored in any of these assays.
G9a block: blocks human histone lysine methyltransferase G9a; AID 504332; Potency, µM (highest dose often 102 µM), most hits filed as inhibitors; G9a H3K9 monomethylation, AlphaScreen, 2 h; actives 8.8% (n = 350,000); Q96KQ7; further: nearly all actives have a fitted effect of over 75% in size
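Methyltransferase reactions run at room temperature for 2 h (20 nM enzyme, 500 nM biotin-H3K9 peptide, 20 uM SAM) after a 15 min compound preincubation; product detected by AlphaScreen beads and anti-H3K9me1 antibody.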
L3MBTL1 inh: blocks human L3MBTL1; actives 0.66% (n = 230,000); Potency, µM (series often up to 57.1 µM), most hits filed as inhibitors; Q9Y468; AID 485360; AlphaScreen L3MBTL1–H3K9me1 peptide binding; further: nearly all actives have a fitted effect of over 60% in size
Target sequence (Q9Y468 whole entry, looked up): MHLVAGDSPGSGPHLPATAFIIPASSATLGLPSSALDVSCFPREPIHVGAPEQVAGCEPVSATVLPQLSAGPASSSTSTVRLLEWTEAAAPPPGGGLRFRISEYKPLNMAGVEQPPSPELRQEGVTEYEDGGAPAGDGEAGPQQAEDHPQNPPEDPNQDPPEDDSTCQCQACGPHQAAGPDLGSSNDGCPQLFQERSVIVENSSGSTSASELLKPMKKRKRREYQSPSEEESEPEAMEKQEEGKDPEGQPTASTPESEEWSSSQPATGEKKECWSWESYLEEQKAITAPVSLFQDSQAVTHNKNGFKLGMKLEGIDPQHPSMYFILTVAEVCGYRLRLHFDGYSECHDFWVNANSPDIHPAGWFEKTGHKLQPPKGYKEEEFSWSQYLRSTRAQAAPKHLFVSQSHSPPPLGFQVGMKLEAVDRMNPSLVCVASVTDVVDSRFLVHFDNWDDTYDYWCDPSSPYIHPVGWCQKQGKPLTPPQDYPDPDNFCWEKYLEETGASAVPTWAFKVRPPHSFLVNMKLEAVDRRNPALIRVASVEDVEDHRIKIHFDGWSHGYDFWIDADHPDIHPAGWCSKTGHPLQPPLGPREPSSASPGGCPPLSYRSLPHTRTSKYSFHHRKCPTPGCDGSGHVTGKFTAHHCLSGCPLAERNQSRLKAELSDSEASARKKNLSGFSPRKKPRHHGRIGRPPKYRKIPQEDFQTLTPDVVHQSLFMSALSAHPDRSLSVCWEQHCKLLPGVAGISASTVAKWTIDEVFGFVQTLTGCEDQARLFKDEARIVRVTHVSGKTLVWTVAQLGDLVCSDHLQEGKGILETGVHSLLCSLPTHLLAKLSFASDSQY
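AlphaScreen proximity signal between nickel-chelate acceptor and streptavidin donor beads (final 10 ug/mL) reports binding of 50 nM L3MBTL1 to 75 nM biotin-H3 K9me1 peptide; complex incubated with compounds 30 min at room temperature; cefsulodin titration as control.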
GLS inh: blocks human kidney-isoform glutaminase activity. GLS enzymatic activity, qHTS titration. AID 624170. actives 0.21% (n = 410,000). Potency, µM (top dose mostly 45.5 µM), hits mostly inhibitors
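Enzyme dispensed in phosphate buffer (45 mM, pH 8.2, 0.02% Tween-20), compounds pinned in, then 1 mM L-glutamine solution and the glutamate oxidase–HRP–Amplex Red mix added; fluorescence read immediately and again after 30 min at room temperature.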
BAZ2B block: BAZ2B (human) inhibition; Q9UIF8; AlphaScreen BAZ2B-H3K14Ac peptide displacement; Potency, µM (doses to about 114 µM), usual class: inhibitors; actives 4.4% (n = 360,000); further: nearly all actives have a fitted effect of over 60% in size
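BAZ2B (50 nM) with biotin-H3(5-23)K14Ac peptide (50 nM) in PBS pH 7.4, 0.01% Tween-20, preformed 30 min, then compound 30 min at room temperature; top concentration 110uM. AlphaScreen streptavidin donor/nickel chelate acceptor beads (10 ug/mL final), 20 min dark, signal read.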
HP1b binding inh: inhibitors of HP1-beta chromodomain binding to methylated histone tails | P83916 | AlphaScreen HP1-beta / biotin-H3K9me3 peptide binding | Potency, µM (titrated, usually from 114 µM), hits mostly inhibitors | actives 0.56% (n = 390,000); further: nearly all actives have a fitted effect of over 70% in size
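AlphaScreen: HP1-beta (50 nM) preformed 30 min with biotin-H3(1-18)K9me3 peptide (50 nM) in PBS pH 7.4, 0.01% Tween-20. Compound added for 30 min at RT, then streptavidin donor/nickel chelate acceptor beads (10 ug/mL) for 30 min.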
JMJD2A Tudor: blocks the human JMJD2A Tudor domain | AID 504339 | AlphaScreen JMJD2A-Tudor / H3K4me3 peptide binding | actives 4.4% (n = 390,000) | Potency, µM (series often up to 114 µM), usual class: inhibitors; further: nearly all actives have a fitted effect of over 50% in size
A number is an active result; . = inactive; ? = inconclusive; / = no result shown; [ ] = another dose, or the depositor's remark. The call rests on the fitted dose curve; in most records, active means well fitted curve in the direction sought with a large enough effect; inconclusive means small, poorly fitted or top-dose-only effect, or another doubt; inactive means no such curve, though single readings can be large; an effect the other way counts as inactive or inconclusive.

SMILES	G9a block	L3MBTL1 inh	GLS inh	BAZ2B block	HP1b binding inh	JMJD2A Tudor
Cc1nc2sc(C(c3ccco3)N3CCC(C)CC3)c(O)n2n1 (stereo not given)	?	.	.	.	.	.
CCOCCCn1c(=NC(=O)c2cccs2)c(C#N)cc2c(=O)n3cccc(C)c3nc21	71µM	.	.	.	.	.
C=CCn1c(SCC(=O)c2ccc(O)c(O)c2)nnc1-c1cccc(OC)c1	.[0.501 µM]	?	.	50µM	.	?
O=C(O)c1ccc2c(=O)n(-c3ccc(F)cc3)c(=S)[nH]c2c1	?	.	.	.	.	.[11.4 µM]
CCN1CCN(C(=S)c2ccc(Cl)cc2)CC1	?	/	?	.	?	79µM
Cc1ccc(C)c(CN2C(=O)c3ccccc3S(=O)(=O)c3ccc(C(=O)N4CCCCC4)cc32)c1	.	/	.	?	.	.
Cc1cccc(N2CCN(C(=O)Cn3c(=O)c4cccn4c4ccc(F)cc43)CC2C)c1 (stereo not given)	.	/	.	.	.	.
Cc1ccc(S(=O)(=O)c2nc(-c3ccc(F)cc3)oc2SCC(N)=O)cc1	13µM	.	.	.	.	.
CCN(CC)c1ccc(NC(=O)C(NS(=O)(=O)c2cccs2)C(C)C)c(C)c1 (stereo not given)	?	/	.	.	.	.
CCN(CC)CCCN1C(=O)c2oc3ccccc3c(=O)c2C1c1cccs1 (stereo not given)	50µM	/	/	.	/	/
COc1cc(CNc2ccc(N3CCCCC3)cc2)ccc1OCC(=O)NC(C)(C)C	14µM	?	.	32µM	?	45µM
CCCN1CCN(CCCNC(=O)c2c(C)nn(-c3ccc(F)cc3)c2-n2cccc2)CC1	.	/	.	.	.	.
Cc1onc(NC(=O)c2ccc(Cl)cc2Cl)c1Br	18µM	/	.	.	.	.
O=C(CSc1nc2nccnc2c(=O)n1CCc1c[nH]c2ccccc12)Nc1ccccc1	.	/	.	.	.	.
O=C(NCc1ccc(F)cc1Cl)c1ccc(CSCc2ccccc2Cl)o1	.	/	.	.	.	.
CNc1nc2c(c(=O)n(C)c(=O)n2C)n1CC(O)COc1ccc(OC)cc1 (stereo not given)	.	/	.	?	.	.
CC1C(=O)N(S(=O)(=O)c2ccc([N+](=O)[O-])cc2)[C@H]1c1ccc2ccccc2c1 (stereo not given in full)	/	/	/	/	.	.
Cc1cc2c(cc1S(=O)(=O)Nc1cccc(Cl)c1C)OCCN2C	.	/	.	.	.	.
Oc1cc2c(cc1CN1CCc3ccccc3C1)OCO2	20µM	/	.	.	.	?
Cc1ccc(OCC(=O)c2cc(C)n(-c3cc(C)on3)c2C)c([N+](=O)[O-])n1	50µM	.	.	?	.	.
COc1ccc(CNc2ncnc3cc(Cl)ccc23)cc1OC	.	.	.	.	.	.
CCc1cccc(C)c1NC(=O)c1ccc2c(c1)CCN2S(=O)(=O)c1ccc(Cl)cc1	.	/	.	.	.	.
O=C(NNc1ccnc2cc(Cl)ccc12)C1CCCCC1	.	.	?	.	.	.
COc1ccc(CC(=O)Nc2sc3c(c2C(=O)Nc2c(C)cccc2C)CCCCC3)cc1	.	/	.	.	.	.
CCOc1cc(/C=C2/C(=O)ON=C2C)cc(Br)c1O	45µM	/	.	16µM	.	.
SMILES	G9a block	L3MBTL1 inh	GLS inh	BAZ2B block	HP1b binding inh	JMJD2A Tudor
CCc1ccc(CN(C)CCc2ccccn2)cc1	?	.	.	45µM	?	4µM
COC(=O)c1ccccc1-c1ccc(C(c2c(C)[nH][nH]c2=O)c2c(C)[nH][nH]c2=O)o1	.	.	.	.	.	.
Clc1ccccc1CSc1nc2ccncc2[nH]1	45µM	/	.	.	.	.
O=C(CSc1nc2ccccc2s1)NCc1cc([N+](=O)[O-])ccc1O	.[2.33 µM]	.	.	.	.	.
Nc1ccccc1C(=O)C[C@H](N)C(=O)O	.	/	.	/	.	18µM
COc1ccc(NCc2nnc(SCC(=O)Nc3nc(-c4ccccc4)cs3)n2-c2ccccc2)cc1	.	.	.	.	.	.
CN(C)c1ccc(-c2nc3ccccn3c2/N=C/c2ccc(Br)cc2)cc1	10µM	?	.	11µM	?	45µM
CN(C)S(=O)(=O)c1ccc(C(=O)Nc2nnc(-c3ccco3)o2)cc1	.	/	.	79µM	.	89µM
COc1cc(Cl)c(NS(=O)(=O)c2ccc(-c3cnc(C4CC4)o3)cc2)c(OC)c1	.	/	.	?	.	.
COc1ccc(CCNc2nc(-c3ccc(F)cc3)c(CC(=O)O)s2)cc1OC	7.1µM	/	11µM	.	?	.
O=C1c2ccccc2C(=O)c2c(NCCCN(CCO)CCO)cccc21	45µM	?	.	28µM	25µM	40µM
Cc1ccc(NC(=O)C2CCN(S(=O)(=O)c3ccc4c(c3)CCCC(=O)N4)CC2)c(Cl)c1	.	/	.	.	.	.
Cc1c(C(=O)OCC(=O)NCc2ccco2)cccc1[N+](=O)[O-]	.	.	.	50µM	.	?
C[n+]1ccccc1/C=C/c1ccc([N+](=O)[O-])cc1	25.1µM	/	.	.	.	.
Cc1ccc(N(C)C(=O)Cn2cnc3onc(-c4ccc(F)cc4)c3c2=O)cc1C	.	/	.	.	.	.
Oc1cccc(Nc2c3ccccc3nc3ccccc23)c1	40µM	/	.	?	.	?
Cc1cccc(CNC(=O)c2ccc(NC(=O)C3=CSCCO3)cc2)c1	.	/	.	.	.	20µM
COc1ccc(NC(=O)C(NS(=O)(=O)c2ccc3c(c2)CCCN3C(C)=O)C(C)C)c(OC)c1 (stereo not given)	?	.	.	56µM	.	.
O=C(c1ccc2c(c1)OCCO2)N(Cc1cccnc1)c1nc2c(F)cccc2s1	.	/	.	.	.	.
CCN(Cc1ccncc1)Cc1cn[nH]c1-c1ccc(OC)cc1F	50µM	.	.	.	.	.
CCN(CC)CCNC(=O)/C(=N\O)c1ccccn1	.[12.7 µM]	.	.	?	.	?
COc1ccc(CCN(C)c2ccc(C(N)=O)cc2[N+](=O)[O-])cc1OC	.	.	.	.	.	.
CC(C)COc1ccc(C(=O)CCN2CCCCC2)cc1	16µM	.	.	.	.	.
Cc1cccc(NC(=O)CN2C(=O)/C(=C3\SC(=S)N(CC4CCCO4)C3=O)c3ccccc32)c1 (stereo not given)	.	/	.	.	.	.
NC(=O)c1ccc[n+]([C@H]2O[C@@H](COP(=O)([O-])OP(=O)(O)OC[C@H]3O[C@@H](n4cnc5c(N)ncnc54)[C@H](O)[C@@H]3O)[C@H](O)[C@@H]2O)c1	.[12.7 µM]	.	.	35µM	.	79µM
SMILES	G9a block	L3MBTL1 inh	GLS inh	BAZ2B block	HP1b binding inh	JMJD2A Tudor
O=C(NC(=S)NNC(=O)c1cc2ccccc2cc1O)c1ccco1	/	?	?	.	.	45µM
Cc1ccc(NC(=O)CSc2nc3c(oc4ccccc43)c(=O)n2Cc2ccco2)cc1	.	/	.	.	.	?
Cc1nnc(NC(=O)c2ccc(S(=O)(=O)N3CCCCC3C)cc2)o1 (stereo not given)	/	/	.	.	.	?
O=C(Nc1ccc(Cl)c(C(F)(F)F)c1)C1CCN(S(=O)(=O)c2cccc3nonc23)CC1	.	/	.	.	.	.
CCN(c1ccccc1)S(=O)(=O)c1ccc(Cl)c(NC(=O)CN(C)C2CCN(C)CC2)c1	11µM	/	.	22µM	?	?
O=S(=O)(Nc1ccc(F)cc1)c1cccc2nsnc12	.	.	.	?	.	.

Screening results deposited in PubChem BioAssay by National Center for Advancing Translational Sciences (NCATS).
